Measured values as given in PubChem BioAssay (NCI).
About 83,000 compounds went through this panel and 20% of them were active in at least one assay; those are over-represented in the sample as a whole.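 Activity criterion: percent growth below 10, measured after cells in 96-well plates were exposed to a single compound concentration for 48 hours.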 Values without a mark were called inactive. Calls of active or inactive are those of the source.

system: UO-31 renal; experiment: NCI-60 one-dose screen, 48 h (100 = growth as untreated, 0 = no growth, -100 = all killed); settings: 10 µM unless noted
Method: Growth inhibition of the UO-31 human tumor cell line is measured as a screen for anti-cancer activity. Cells are grown in 96 well plates and exposed to the test compound for 48 hours. Compounds are tested at a single concentration, which is 10^-5 M for most compounds. The reported endpoint is percent growth (GI% or GIPRCNT), where numbers from 0 - 100% represent growth inhibition, and numbers from -100% - 0 represent cell death. For example, a value of 40 represents 60% growth inhibition. A value of 0 means no net growth occurred over the course of the experiment. A value of -40 indicates 40% of cells at the beginning of the experiment died by the end of the experiment. A value of -100 means all cells are dead at the end of the experiment.
NCI-60 Human Tumor Cell Lines Screen was performed using the standard one-dose NCI protocol, which is described in more detail at https://dtp.cancer.gov/discovery_development/nci-60/default.htm.
Compounds with GIPRCNT values below 10 were considered active. Activity score was based on GIPRCNT using the following formula: […]
Score is 0 for GIPRCNT values of 100 or above, 50 for GIPRCNT values of 0, and 100 for GIPRCNT values of -100.

Point of comparison: `COc1cccc(/C=C/C(=O)c2cc3c(N)c(C(=O)Nc4ccccc4)sc3nc2C)c1`, growth 11.8%. Against it:
- CCn1cc(C(=O)N/N=C/c2cccs2)c(=O)c2cc(F)c(N3CCNC(C)C3)c(F)c21 (stereo not given) — higher, 66.8%
- COc1ccccc1NC(=O)Cn1cc(CN2CCN(c3ccnc4cc(Cl)ccc34)CC2)nn1 — higher, 66.8%
- COc1ccc2c(c1)c(-c1noc(C(=O)c3cn(C)c4ccc(Br)cc34)n1)cn2C — higher, 76.1%
- CCN1C(=O)N(CC)C2C1NN=c1s/c(=C\c3cccc([N+](=O)[O-])c3)c(=O)n12 (stereo not given) — higher, 41.1%
- COc1ccc(C(=S)N2CCN(c3ccccc3Cl)CC2)cc1OC — higher, 104%
- O=C(Cn1c(-c2ccc([N+](=O)[O-])cc2)nc2ccccc21)NNC(=O)c1cccnc1 — higher, 65.6%
- COc1ccc(C(c2cc(OC)c(OC)c(OC)c2)N2CCN(c3ccccc3)CC2)cc1 (stereo not given) — higher, 73.4%
- O=Cc1ccc([N+](=O)[O-])s1 — higher, 89.8%
- Cc1ccc(-c2cc(-c3ccc(Cl)cc3)nc(NC(=O)c3cccnc3)n2)cc1 — higher, 79%
- COc1cc(C(=O)n2nc(N3CCN(C)CC3)c3cc(N)ccc32)cc(OC)c1OC — higher, 26.4%
- CC/C(=C(/c1ccc(Cl)cc1)c1ccc(OCCN2CCCC2)cc1)c1ccc(OC)cc1 — higher, 59.5%
- CCOC(=O)c1c(NC(=O)c2ccc(C(C)C)cc2)sc2c(CN(C)C)c(O)ccc12 — higher, 70.5%
- O=C1c2c(c3c4ccc(Br)cc4oc3c3[nH]c4ccccc4c23)C(=O)N1O — higher, 13.8%
- CCOc1ccc(NC(=O)CSc2oc(-c3ccccc3)nc2S(=O)(=O)c2ccc(F)cc2)cc1 — higher, 94.5%
- Cc1cc(=O)[nH]c2c(C#N)cnn12 — higher, 83.8%
- O=C(CCc1nnc(Cn2cnc3nc[nH]c3c2=O)o1)c1nc2ncccc2[nH]1 — higher, 80.8%
- O=C1/C(=C/c2cccs2)SC(=S)N1CCCN1CCOCC1 — higher, 82.4%
- CCCCCCCCCCCCCCCCCCOc1ccccc1CC(=O)OCC[N+]1(C)CCCC1 — higher, 62.8%
- Brc1ccc(-n2cc(-c3nn[nH]n3)c(-c3cccs3)n2)cc1 — higher, 63.7%
- COCCn1cc(-c2nc(-c3cc4cccnc4n3CCOC)cs2)c2cc(OC)ccc21 — higher, 61.9%
- Cc1nc2sc(C(=O)Nc3cccc(Cl)c3C)c(N)c2cc1C(=O)c1ccccc1 — higher, 38.8%
- O=C(Cn1c(=O)sc2ccccc21)NNS(=O)(=O)c1ccccc1[N+](=O)[O-] — higher, 86.1%
- CC(=O)OC[C@]12CCC(C)(C)C[C@H]1[C@@]1(O)[C@H](O)C[C@@H]3[C@@]4(C)CCCNC(C)(C)[C@@H]4CC[C@@]3(C)[C@]1(C)CC2 — higher, 85.8%
- Brc1c2c(c(Br)c3ccccc13)CCCC2 — higher, 95.2%
- COc1ccc2nc3ccc(OC)cc3c(SCCCN)c2c1 — higher, 53.3%
- COc1ccc(C(=O)Nc2ncc(Cc3cccc(Cl)c3)s2)cc1OC — higher, 31.2%
- O=C(Nn1c2c(sc1=NCc1ccccc1)C(=O)c1ccccc1C2=O)c1cc2ccc1CCc1ccc(cc1)CC2 — higher, 38.2%
- CNC(=O)c1cc(Oc2ccc3nc(NC(C)=O)sc3c2)ccn1 — higher, 95%
- CCCCCOc1ccc(C(=O)/C(Br)=C/C(=O)O)cc1 — higher, 98.6%
- CC(O)c1cnc(/C=C2\SC(=S)N(Cc3ccccc3)C2=O)s1 (stereo not given) — higher, 93.5%

With `O=C1NC(=O)c2c1c1c3ccccc3ccc1c1[nH]c3ccc(Br)cc3c21` the growth was 2.24% (active).
With `Fc1ccc(Nc2nc3nonc3nc2Nc2ccc(I)cc2)cc1` the growth was -7.55% (active).
With `Cn1cc(-c2csc(-c3ccc(Cl)cc3)n2)c2cccnc21` the growth was -37.5% [100 µM] (active).
`C#Cc1ccc(NC(=O)c2ccc(/C=C/C(=O)c3nccn3C)cc2)cc1` was tested, and the growth was -98.8% (active).
With `COc1cc(/C=C\c2cc(/C=C\c3ccc(O)c(OC)c3)n(C(=O)COc3ccc(Cl)cc3Cl)n2)ccc1O` the growth was 8.72% (active).
`O=S(=O)(NCCNc1cc(-c2c(-c3cccc(O)c3)nc3sccn23)ccn1)c1ccc(C(F)(F)F)cc1` was tested, and the growth was -71.8% (active).
In the case of `COCCNC(=O)c1ccc(-c2nc3ccc4[nH]ncc4c3c3c2CCCC3)cc1`, the growth is reported as 8.86% (active).
In the case of `CC(C)c1ccc(COCc2cc(CN3CCCC3)c(O)c3ncccc23)cc1`, the growth is reported as -10.6% (active).
With `Cc1cc(Cl)ccc1NC(=O)c1cc2ccccc2cc1O` the growth was -2.52% (active).
